Where “and” joins values, the source holds several entries; their conditions need not be identical. Equal entries are not always repeated. Results filed as inconclusive are left out. Where a call stands in place of a potency, no number is given. Calls of active or inactive are those of the source. Calls come from the whole dose curve; as a rule, active = well fitted inhibition curve with a large enough effect in the repeat runs; inconclusive = weak or mixed curves; inactive = no such curve, though single readings can be large or run the other way.

Our source for the Potency values is PubChem BioAssay (Tox21).
Potency is the fitted concentration of half-maximal effect.

A short description of this assay: qHTS assay to identify small molecule antagonists of the thyroid receptor (TR) signaling pathway (AID 743065). Note: nearly all actives have a fitted effect of over 55% in size. To be noted: GH3.TRE-Luc, T3-stimulated luciferase inhibition, 23.5 h; series mostly up to 70.3 µM. The text has this: U.S. Tox21 Program National Center for Advancing Translational Sciences [NCATS] NIH Chemical Genomics Center [NCGC] U.S. Environmental Protection Agency [EPA] National Institutes of Environmental Health Sciences [NIEHS] National Toxicology Program [NTP] U.S. Food and Drug Administration [FDA] Tox21 Assay Overview: Thyroid receptor (TR), a nuclear hormone receptor, plays an important role in development, proliferation, differentiation, metabolism, brain function, and cardiovascular system. […] To profile the Tox21 10K compound library in TR signaling, a cell-based GH3-TRE-Luc assay (GH3.TRE-Luc cell line, developed by the laboratory of Dr. Albertinka J. Murk, Wageningen University) was used to measure the inhibition of TR. GH3 (rat pituitary tumor) cells stably expressing a TR activity sensor consisting of two TR response elements and a luciferase reporter gene.
Tox21 Assay Protocol Summary: GH3.TRE-Luc cells were dispensed at 1500 cells/4 uL/well into 1536-well white solid bottom plates using a Multidrop Combi dispenser (Thermo Fisher Scientific Inc., Waltham, MA). After the assay plates were incubated at 37 C for 4 hours, 23 nL of library compound or DMSO controls was transferred to the assay plates by a pintool station (Kalypsys, San Diego, CA), followed by addition of 1 ul of T3 (1 nM, final concentration in the wells) to stimulate TR transactivation. The assay plates were incubated at 37 C for 23.5 h, and then 1 uL of CellTiter-Fluor reagent (Promega, Madision, WI) of measuring cytotoxicity was added to each well using a Bioraptr Flying Reagent Dispenser (FRD) workstation (Beckman Coulter, Indianapolis, IN, USA). The plates were incubated at 37 C and 5% CO2 for additional 30 min, and fluorescence intensity was measured by a ViewLux plate reader (PerkinElmer, Shelton, CT). For measuring luciferase reporter gene activity, 4 uL of ONE-Glo Luciferase Assay reagent (Promega) was added to each well using a Bioraptr FRD (Beckman Coulter), followed by 30 min incubation at room temperature. The luminescence intensity of plates was recorded by a ViewLux plate reader (PerkinElmer, Shelton, CT).
Background: Quantitative high-throughput screening tests each substance at several concentrations.
`Cn1c([N+](=O)[O-])cnc1COC(N)=O`: the Potency result was “inactive”.
With `CCCCCCCCC`, the Potency result was “inactive”.
The entry for `c1ccc2ccccc2c1` is “inactive”; for `COC(=O)c1ccccc1O` it is “inactive”; for `Oc1ccc2ccccc2c1N=Nc1ccccc1` it is “inactive”.
In the case of `Nc1cc(-c2ccncc2)c[nH]c1=O`, the Potency entry is “inactive”.
With `CCCCOCCOCCOC(=O)CCCCC(=O)OCCOCCOCCCC`, the Potency result is “inactive”.
Take `CC(C)n1c(/C=C/[C@@H](O)C[C@@H](O)CC(=O)O)c(-c2ccc(F)cc2)c2ccccc21`: the Potency was 13.3 µM (active) and 21.7 µM (active).
In the case of `O=[N+]([O-])C(CO)(CO)CO`, the Potency result was “inactive”.
As for `CCCCC(CC)C(=O)OCCOCCOCCOC(=O)C(CC)CCCC` (stereo not given), the entry is “inactive”; as for `CCOC(=O)[C@H](CCc1ccccc1)N[C@@H](C)C(=O)N1Cc2ccccc2C[C@H]1C(=O)O`, “inactive”; as for `CC[Si](OC(C)=O)(OC(C)=O)OC(C)=O`, “inactive”.
With `CC(C)(C)C1CCC(O)CC1` (stereo not given), the Potency result was “inactive”.
As for `CC(C)(N=C=O)c1cccc(C(C)(C)N=C=O)c1`, the entry is “inactive”; as for `O=C1CCCCC1`, “inactive”.
As for `CCCCC(CC)COC(C)=O` (stereo not given), the entry is “inactive”; as for `C=C(C#N)C(=O)OCC`, “inactive”; as for `COCC(=O)O`, “inactive”.
The figure for `CN(CCOc1ccc(CC2SC(=O)NC2=O)cc1)c1ccccn1` (stereo not given) is 54.2 µM (active); for `Cc1cc(O)cc(C)c1Cl` it is “inactive”.
Take `NCc1cccc(CN)c1`: the Potency entry was “inactive”.
Consider `COC(=O)c1ccc(C(=O)OC)cc1`, for which the Potency result is “inactive”.
For the compound `O=Nc1ccc(O)cc1`, the Potency result is “inactive”.
The entry for `Cc1cc(NS(=O)(=O)c2ccc(N)cc2)no1` is “inactive”.
With `CCCCCCCCCC(=O)O`, the Potency entry was “inactive”.
Turning to `C[C@@H]1O[C@@H](OC[C@H]2O[C@@H](Oc3c(-c4ccc(O)c(O)c4)oc4cc(O)cc(O)c4c3=O)[C@H](O)[C@@H](O)[C@@H]2O)[C@H](O)[C@H](O)[C@H]1O`, the Potency entry was “inactive”.
Consider `NCCc1ccc(O)c(O)c1`, for which the Potency is 48.7 µM (active).
The entry for `S=c1nc[nH]c2nc[nH]c12` is “inactive”; for `Cc1ccc(N)c(S(=O)(=O)O)c1` it is “inactive”.
The entry for `CC1Cc2ccccc2N1NC(=O)c1ccc(Cl)c(S(N)(=O)=O)c1` (stereo not given) is “inactive”.
As for `C=C1C2CCC(C2)C1(C)C` (stereo not given), the entry is “inactive”; as for `CCc1ccccc1O`, “inactive”; as for `O=C(c1ccc(O)cc1)c1ccc(O)cc1O`, “inactive”.
Regarding `O=C(Cl)c1c(Cl)c(Cl)c(C(=O)Cl)c(Cl)c1Cl`, the Potency result is “inactive”.
As for `OC[C@@H](O)[C@@H](O)[C@H](O)[C@@H](O)CO`, the entry is “inactive”.
The figure for `CC(C)NCC(O)COc1cccc2ccccc12` (stereo not given) is 61.8 µM (active) and 54.5 µM (active); for `O=C1N=C(O)CN1/N=C/c1ccc(-c2ccc([N+](=O)[O-])cc2)o1` it is 27.3 µM (active); for `C=C(C)C(=O)OCCCCCCCCCCCC` it is “inactive”.
The entry for `CC1=C(CC(=O)O)c2cc(F)ccc2/C1=C\c1ccc(S(C)=O)cc1` (stereo not given) is “inactive”; for `CS(=O)(=O)c1ccc([C@@H](O)[C@@H](CO)NC(=O)C(Cl)Cl)cc1` it is “inactive”.
